Source: PubChem BioAssay
Sampled rows, rich in hits. Any-hit rate of the full collection: about 12%.
Cav32 inh: Cav3.2 calcium influx blockers – cell-based, Fluo-4 calcium fluorescence, FDSS, MLSMR library, primary screen; AID 449739, 2010; Cav3.2-expressing cells; hits give low values; B-score at 10 µM; 4% of 100,000 active; Voltage-dependent T-type calcium channel subunit alpha-1H (Homo sapiens), O95180;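 active = single-dose well whose peak fluorescence ratio is a statistical outlier from its plate by either plate-standardised score or position-corrected B-score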
DAT uptake mod: changed hDAT dopamine uptake under cocaine IC80, either direction, primary screen, cocaine antagonist project, cell-based, LLC-PK1 hDAT, [14C]-dopamine uptake, MLSMR. Sodium-dependent dopamine transporter (Homo sapiens), Q01959. LLC-PK1 hDAT cells, [14C]-dopamine uptake with cocaine IC80; actives deviate in either direction. B-score at 10 µM. 1.3% of 110,000 active;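 active = Z score or B-score, a plate-position-corrected score, falls beyond the plate's 99.7% confidence bounds, in either direction; inactive = both scores lie inside the 99.7% bounds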;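 note: scored against the spread of the other compound wells on the same plate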
PLAP act: PLAP enzyme activators, biochemical, luminescence, HTS | Alkaline phosphatase, placental type (Homo sapiens), P05187 | purified PLAP enzyme, luminescent substrate read-out; hits give high values | activation fold at 20 µM | 1.2% of 96,000 active; in the data active = activation fold above about 2
PostGolgi yeast: phenotypic screen on post-Golgi transport, primary screen; 0.9% of 98,000 active; post-Golgi transport phenotypic cell assay; inhibition, % at 10 µM; AID 739, 2007;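 note: yeast cells grown in 1536-well plates; yeast grown about 18 h at 30C before absorbance read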
D1 allo mod: D1 CRE-luciferase signal change, two-sided – cell-based, HEK293 D1, dopamine EC30, D1 allosteric modulator project, primary screen; D(1A) dopamine receptor (Homo sapiens), P21728; dopamine EC30 potentiation; actives deviate in either direction; B-score at 10 µM; 5.9% of 58,000 active; AID 641, 2007;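 active = luminescence count or its row- and column-corrected plate score outside the 99.7% band of the plate's sample wells, on either side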
PostGolgi ctrl: growth inhibition of yeast control strain, primary screen, counter-screen for post-Golgi transport modulator project | efflux-deficient yeast background strain, growth absorbance A615, 16 h | inhibition, % at 10 µM | 5% of 98,000 active | AID 738, 2007
* marks the source's active call; other numbers are inactive results; · = no result shown. Cut-off read from the data, not from the text of the source, unless noted: active = inhibition above about 30%; inactive = the rest.

SMILES	Cav32 inh	DAT uptake mod	PLAP act	PostGolgi yeast	D1 allo mod	PostGolgi ctrl
CCC(=O)Nc1nc(N)n(-c2ccccc2)n1	-0.76	-0.88	0.9	1	·	0
CC(=O)C(N=Nc1ccccc1)(Sc1nnc(-c2ccccc2)n1-c1ccccc1)C(=O)Nc1ccccc1 (stereo not drawn)	-6.7*	0.075	0.9	9	·	1
O=C(Nc1nc2ccccc2s1)C1CC(=O)N(c2ccc(Br)cc2)C1 (stereo not drawn)	-3.1	-0.057	1.3	-9	·	46*
O=C(c1ccco1)c1cn[nH]c1-c1ccc(Cl)cc1O	0.35	0.41	2.9*	22	0.37	1
Cc1ccc2c3c1C1(C(=O)N3C(C)(C)CC2C)C(C#N)=C(N)Oc2cc(O)ccc21 (stereo not drawn)	-8.9*	0.0088	0.9	-2	-1.6	2
CNC(=O)Nc1cccc(C(F)(F)F)c1	-1.1	0.56	·	10	-0.94	15
Cc1c(Br)c([N+](=O)[O-])nn1CC(=O)N1CCCc2ccccc21	-0.67	-0.88	1.1	18	·	30
C#CCONC(=O)c1cc(OCC(F)(F)F)ccc1OCC(F)(F)F	-0.71	1.3	0.9	-5	·	-1
O=C(OCC(=O)N1CCCC1)c1cccs1	-0.054	-0.63	1	-2	0.65	3
COc1ccc(CCc2cc(OC)cc(=O)o2)cc1	0.56	0.56	·	·	·	·
Cc1ccc(CNC(=O)Cc2cccs2)cc1	0.59	0.043	1.1	-2	·	15
O=C(COc1ncnc2ccccc12)NCCCN1CCCC1=O	0.82	-0.18	1.3	3	-0.91	10
O=C(NCCCN1CCOCC1)c1cccs1	0.24	-1	1.1	-2	0.057	1
COCCn1c(=N)c(C(=O)NCCc2ccc(OC)cc2)cc2c(=O)n3cccc(C)c3nc21	2	1.1	1.4	9	-0.22	25
CNCc1cc2ccc(C)cc2[nH]c1=O	-0.4	0.74	0.8	-1	0.23	4
O=C(O)C1CC=CCC1C(=O)Nc1ccc(S(=O)(=O)N2CCCc3ccccc32)cc1 (stereo not drawn)	-1	1.3*	1.3	2	-0.54	5
OCCn1c(Cl)nc2ccccc21	-0.34	0.37	·	·	·	·
O=C(Nc1ccccc1)C1(c2ccccc2)CC1(Cl)Cl (stereo not drawn)	-7.5*	-1.1	·	·	·	·
c1ccc(Nc2nc(N3CCCCC3)nc(N3CCCCC3)n2)cc1	-3.8	-0.91	0.7	-4	·	53*
CCC1Oc2ccc(C)cc2N(CC(=O)NCc2ccccc2OC)C1=O (stereo not drawn)	-0.24	-0.43	1.1	-3	-1.6	10
CC(=O)Nc1nc2c(F)cccc2s1	-0.028	0.16	·	·	-1.3	·
Cn1c(O)c(C=Nc2ccc(Cc3ccncc3)cc2)c(=O)n(C)c1=O	·	·	0.8	·	·	·
COc1ccc(OC(=O)c2cc(S(=O)(=O)N3CCCC3)ccc2Cl)cc1	0.56	-2.3*	1	-1	·	16
COc1cccc(-n2cnnn2)c1	0.22	-0.18	0.9	2	·	6
CCOC(=O)c1c(-c2ccc(C)o2)csc1NC(=O)CN1CCOCC1	-3	-0.21	1.5	16	·	-2
SMILES	Cav32 inh	DAT uptake mod	PLAP act	PostGolgi yeast	D1 allo mod	PostGolgi ctrl
CCOC(=O)c1cnc2c(C#N)c(C)nn2c1C	-0.33	0.55	1.1	-20	-0.45	12
CCOc1ccccc1C(=O)N1CCN(C(c2ccccc2)c2ccccc2)CC1	-4.7*	-0.49	1	7	·	28
COc1ccc2c(c1)-c1c(sn(-c3ccc(OC)c(OC)c3)c1=S)C(C)(C)N2	-4.1	-0.43	1	-7	·	38*
COc1ccc(Cn2nc(C)n(N(C)c3ncc(C(F)(F)F)cc3Cl)c2=O)cc1	-2.4	-0.98	1.9	-3	·	6
O=C(/C(=C/c1ccccc1)c1ccccc1)N1CCCCC1	-2.2	0.41	1.1	-5	·	9
Cc1cc(C(=O)Nc2ccccn2)cs1	0.56	0.8	·	22	-3.8*	8
Cc1[nH][nH]c(=O)c1C(c1c(C)[nH][nH]c1=O)c1cn(Cc2cccc3ccccc23)c2ccccc12	-5.1*	-0.4	1.5	6	·	25
CCOC(=O)N1CCC(NC(=O)c2ccc3c(Cl)c4c(nc3c2)CCCC4)CC1	-3.1	0.53	·	·	·	·
O=C(N[C@@H](Cc1ccccc1)C(=O)OCc1ccccc1)c1nc[nH]c1C(=O)N1CCc2ccccc2C1	-1.4	0.98	·	·	·	·
CCOC(=O)c1sc(NC(=O)c2ccc(Br)o2)cc1C	-0.94	-0.15	0.9	28	-3.9*	4
Cn1c(=O)c2c(SCc3cccnc3)nc(CC(C)(C)C)nc2n(C)c1=O	-1.2	0.23	1.5	6	·	54*
CCOC(=O)c1cc2n(c1/N=C/N(C)C)-c1ccccc1C2=O	-3.9*	0.58	1.1	-8	·	22
CC(C)C1Cc2c(sc3c2c(=O)n(Cc2ccccc2)c2nncn32)CO1 (stereo not drawn)	-0.016	0.16	1.2	2	·	43*
COc1ccc(-c2nnc(SCC(=O)c3cc(C)n(Cc4cccs4)c3C)o2)cc1	-0.21	-0.87	1.2	-2	-0.052	-9
Cc1sc2nc(SCC(=O)C(C)(C)C)n(Cc3ccco3)c(=O)c2c1C	-0.81	0.84	1	2	·	39*
O=C(Nc1ccc2nc(-c3ccco3)c(-c3ccco3)nc2c1)N1CCCCCC1	-3	0.048	1.4	-2	-4.5*	1
COc1ccc(-n2cnnc2SCC(=O)c2cc(C)n(Cc3cccs3)c2C)cc1	-5.4*	-1.2	1.7	-1	-0.43	11
CCCCOc1ccccc1C1C(C(=O)OC)=C(C)N(C)C(C)=C1C(=O)OC	-3.5	0.49	·	·	·	·
CCO[C@@H]1OC(C(=O)Nc2ccccc2)=C[C@H](C2CC2)[C@H]1CCCO	-0.023	0.025	·	·	·	·
O=C1OC(c2ccc3c(c2)OCO3)N(C(=O)c2ccc(Cl)c(Cl)c2)c2ccccc21 (stereo not drawn)	-3.1	-0.81	1.1	-3	·	30*
Cc1ccc(Sc2nnc(Cc3ccccc3)c3ccccc23)cc1	-3.9	-0.59	0.9	9	·	34*
Cc1cc(C(=O)OC(C)C(=O)Nc2nc(-c3ccccc3)cs2)c(C)o1 (stereo not drawn)	-2.5	0.0056	0.8	0	·	37*
Cc1ccc([N+](=O)[O-])cc1NC(=O)CN1CCC(C)CC1	·	·	1.1	1	·	8
CC1=C(C(=O)OC2CCCCC2)C(c2ccc(C)o2)C2=C(CCCC2=O)N1 (stereo not drawn)	-4	1.6	1.4	-5	-2.3	16
Cc1ccccc1C(=O)NNC(=O)Cc1ccccc1	0.36	0.9	2*	21	·	-4
